Test results as given in PubChem BioAssay (NCATS).
Results filed as inconclusive are left out. Entries that show only a call come without a potency. Calls of active or inactive are those of the source. The call rests on the fitted dose curve; in most records, active means well fitted inhibition curve with a large enough effect; inconclusive means small, poorly fitted or top-dose-only effect; inactive means flat fitted curve, though single readings scatter.

Experiments:
Test in all cases: qHTS profiling for inhibitors of Plasmodium falciparum proliferation (AID 504749); further: nearly all actives have a fitted effect of over 60% in size
Settings in all cases: P. falciparum in erythrocytes, SYBR Green DNA, 72 h; series mostly up to 28.7 µM
DFO2036 = tested on: DFO2036
Procedure, shortened: (§1)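 Fluorescence of SYBR Green-bound parasite DNA, read at 485/535 nm, served as the growth measure. Infected erythrocytes were cultured with compound 72 h; artemisinin (0.29 uM) and DMSO wells defined the normalization range.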

DIV14 = tested on: DIV14
Procedure, shortened: as §1

DIV17 = tested on: DIV17
Procedure, shortened: as §1

DIV30 = tested on: DIV30
Procedure, shortened: as §1

Dd2 = tested on: Dd2
Procedure, shortened: as §1

ECU = tested on: ECU
Procedure, shortened: as §1

FAB9 = tested on: FAB9
Procedure, shortened: as §1

GB4 = tested on: GB4
Procedure, shortened: as §1

HB3 = tested on: HB3
Procedure, shortened: as §1

ICS = tested on: ICS
Procedure, shortened: as §1

JCK = tested on: JCK
Procedure, shortened: as §1

N140 = tested on: N140
Procedure, shortened: as §1

P93_24 = tested on: P93_24
Procedure, shortened: as §1

P94_40 = tested on: P94_40
Procedure, shortened: as §1

PAD = tested on: PAD
Procedure, shortened: as §1

PC15 = tested on: PC15
Procedure, shortened: as §1

PC26 = tested on: PC26
Procedure, shortened: as §1

SC27B = tested on: SC27B
Procedure, shortened: as §1

TAB109 = tested on: TAB109
Procedure, shortened: as §1

PC49 = tested on: PC49
Procedure, shortened: as §1
Potency means the concentration at half of the fitted maximal effect.

| Compound | Potency (DFO2036) | Potency (DIV14) | Potency (DIV17) | Potency (DIV30) | Potency (Dd2) | Potency (ECU) | Potency (FAB9) | Potency (GB4) | Potency (HB3) | Potency (ICS) | Potency (JCK) | Potency (N140) | Potency (P93_24) | Potency (P94_40) | Potency (PAD) | Potency (PC15) | Potency (PC26) | Potency (SC27B) | Potency (TAB109) | Potency (PC49) |
| --- | --- | --- | --- | --- | --- | --- | --- | --- | --- | --- | --- | --- | --- | --- | --- | --- | --- | --- | --- | --- |
| O=S(=O)(O)O | inactive | inactive | inactive | inactive | inactive | inactive | inactive | inactive | inactive | inactive | inactive | inactive | inactive | inactive | inactive | inactive | inactive | inactive | inactive |  |
| Nc1c(N=Nc2ccc(-c3ccc(N=Nc4cc(S(=O)(=O)O)c5ccccc5c4N)cc3)cc2)cc(S(=O)(=O)O)c2ccccc12 | inactive | inactive | inactive | inactive | inactive | inactive | inactive | inactive | inactive | inactive |  | inactive | inactive | inactive | inactive | inactive | inactive | inactive | inactive | inactive |
| C[C@H]1C[C@H]2[C@@H]3CCC4=CC(=O)C=C[C@]4(C)[C@@]3(F)[C@@H](O)C[C@]2(C)[C@@]1(O)C(=O)CO | inactive | inactive | inactive | inactive | inactive | inactive | inactive | inactive | inactive | inactive | inactive | inactive | inactive | inactive | inactive | inactive | inactive | inactive | inactive | inactive |
| C=CCSSSCC=C | inactive | inactive | inactive | inactive | inactive | inactive | inactive | inactive | inactive | inactive | inactive | inactive |  | inactive | inactive | inactive | inactive | inactive | inactive | inactive |
| O=C(Nc1cccc(C(F)(F)F)c1)c1cc(Br)cc(Br)c1O | 10 µM (active) | 13.5 µM (active) | 13.5 µM (active) | 13.5 µM (active) |  | 10 µM (active) |  |  |  | 8.91 µM (active) | 10 µM (active) | 11.2 µM (active) |  |  |  |  |  | 8.91 µM (active) |  |  |
| CC1(C)S[C@@H]2[C@H](NC(=O)[C@@H](NC(=O)N3CCNC3=O)c3ccccc3)C(=O)N2[C@H]1C(=O)O | inactive | inactive | inactive | inactive | inactive | inactive | inactive | inactive | inactive | inactive | inactive | inactive | inactive | inactive | inactive | inactive | inactive | inactive | inactive | inactive |
| CO[C@H](C(=O)[C@@H](O)[C@@H](C)O)C1Cc2cc3cc(O[C@H]4C[C@@H](O[C@H]5C[C@@H](O)[C@H](O)[C@@H](C)O5)[C@@H](O)[C@@H](C)O4)c(C)c(O)c3c(O)c2C(=O)[C@H]1O[C@H]1C[C@@H](O[C@H]2C[C@@H](O[C@H]3C[C@](C)(O)[C@H](O)[C@@H](C)O3)[C@H](O)[C@@H](C)O2)[C@H](O)[C@@H](C)O1 (stereo partly specified) | 0.112 µM (active) | 0.601 µM (active) | 0.675 µM (active) | 2.39 µM (active) | 0.0891 µM (active) | 0.126 µM (active) | 0.562 µM (active) | 0.675 µM (active) | 0.1 µM (active) | 0.0794 µM (active) |  | 0.126 µM (active) | 0.112 µM (active) | 0.112 µM (active) | 0.158 µM (active) | 0.316 µM (active) | 3.01 µM (active) | 0.126 µM (active) | 0.141 µM (active) | 0.708 µM (active) |
| Nc1ncnc2c1ncn2[C@@H]1O[C@H](COP(=O)(O)OP(=O)(O)OP(=O)(O)O)[C@@H](O)[C@H]1O | inactive | inactive | inactive | inactive | inactive | inactive | inactive | inactive | inactive | inactive | inactive | inactive | inactive | inactive | inactive | inactive | inactive | inactive | inactive | inactive |
| COC(=O)C1=C(C#N)NC(C)=C(C(=O)OC(C)C)C1c1cccc([N+](=O)[O-])c1 (stereo unspecified) | 12.6 µM (active) | 7.57 µM (active) | 13.5 µM (active) | 10.7 µM (active) | 12.6 µM (active) | 10 µM (active) |  |  | 10 µM (active) | 7.94 µM (active) |  | 7.94 µM (active) | 12.6 µM (active) |  | 10 µM (active) | 10 µM (active) | 13.5 µM (active) | 8.91 µM (active) | 8.91 µM (active) | 12.6 µM (active) |
| Cc1cc(C(=O)NNCc2ccccc2)no1 | inactive | inactive | inactive | inactive | inactive | inactive | inactive | inactive | inactive | inactive | inactive | inactive | inactive | inactive | inactive | inactive | inactive | inactive | inactive | inactive |
| CC(=O)Oc1c(C)cc(OCC(O)CNC(C)C)c(C)c1C (stereo unspecified) | inactive | inactive | inactive | inactive | inactive | inactive | inactive |  | inactive | inactive | inactive | inactive | inactive | inactive | inactive | inactive | inactive | inactive | inactive | inactive |
| CO[C@H]1C[C@@H]2CC[C@@H](C)[C@@](O)(O2)C(=O)C(=O)N2CCCC[C@H]2C(=O)O[C@H]([C@H](C)C[C@@H]2CC[C@@H](OCCO)[C@H](OC)C2)CC(=O)[C@H](C)/C=C(\C)[C@@H](O)[C@@H](OC)C(=O)[C@H](C)C[C@H](C)/C=C/C=C/C=C/1C | 1.41 µM (active) | 1.69 µM (active) | 1.69 µM (active) | 1.51 µM (active) | 0.891 µM (active) | 1.78 µM (active) |  | 1.69 µM (active) | 2 µM (active) | 0.501 µM (active) | 10 µM (active) | 1 µM (active) | 1.41 µM (active) | 2 µM (active) | 1.41 µM (active) | 3.16 µM (active) | 2.13 µM (active) | 1.41 µM (active) | 1.78 µM (active) | 5.01 µM (active) |
| COC(=O)CCC(=O)CN | inactive |  | inactive | inactive | inactive | inactive | inactive | inactive | inactive | inactive | inactive | inactive | inactive | inactive | inactive | inactive | inactive | inactive | inactive | inactive |
| CC(=O)Oc1cc(C)c(OC(C)=O)c2ccccc12 |  | 6.01 µM (active) | 6.75 µM (active) |  |  |  |  | 7.57 µM (active) |  | 6.31 µM (active) |  |  | 7.94 µM (active) |  |  | 4.47 µM (active) | 7.57 µM (active) |  |  |  |
| O=CCCCC=O | inactive | inactive |  |  | inactive | inactive | inactive |  |  | 7.08 µM (active) | inactive | inactive |  | inactive | inactive | inactive |  | inactive | inactive | inactive |
| CC[C@@]1(O)C(=O)OCc2c1cc1n(c2=O)Cc2cc3c([N+](=O)[O-])cccc3nc2-1 | 5.01 µM (active) |  |  |  | 8.91 µM (active) | 7.94 µM (active) |  | 6.75 µM (active) |  | 5.01 µM (active) |  | 8.91 µM (active) | 7.94 µM (active) | 5.01 µM (active) |  |  |  | 5.62 µM (active) | 3.98 µM (active) |  |
| NC1C2CN(c3nc4c(cc3F)c(=O)c(C(=O)O)cn4-c3ccc(F)cc3F)CC12 (stereo unspecified) |  |  |  | inactive |  |  |  |  |  |  |  |  |  |  |  |  | inactive |  |  |  |
